A selection: hits, their analogues and other compounds. The true share with any hit is near 1.4%.
TbPYK inhibitor: qHTS of Trypanosoma Brucei Inhibitors; pyruvate kinase (Trypanosoma brucei), Q57TT1; TbPYK enzyme, Kinase-Glo Plus ATP luminescence, 45 min; Potency, µM (titrated, usually from 76.8 µM), actives largely listed as inhibitors; 410,000 tested, 0.12% active; AID 624173, 2012; also: nearly all actives have a fitted effect of over 50% in size
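In this concentration-response screen, enzyme-free wells defined baseline while DMSO plates tracked drift. Each reaction combined TbPYK, substrate, compound and 130 uM ADP for 45 min at room temperature. Kinase-Glo Plus luminescence gave the signal.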
FBPA Giardia inh: qHTS Assay for Inhibitors of Fructose-1,6-bisphosphate Aldolase from Giardia Lamblia; A8B2U2; purified Giardia FBPA; Potency, µM (titrated, usually from 59.6 µM), usual class: inhibitors; 290,000 tested, 0.71% active; AID 2451, 2010; also: nearly all actives have a fitted effect of over 55% in size
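40 nM FBPA preincubated 10 min at RT with compound (up to 57.5 uM final), then substrate plus GAPDH/TPI/NAD/arsenate coupling and diaphorase/resazurin added. Fluorescence read after 20 min at RT, 525/598 nm.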
RE007 growth inh: qHTS Assay for Inhibitors of the HIV-1 protein Vpr; Potency, µM (top dose mostly 92.2 µM), actives largely listed as inhibitors; 360,000 tested, 0.21% active; S. pombe RE007 Vpr strain, BacTiter-Glo ATP luminescence, 24 h; AID 651644, 2012; active = well fitted falling curve with a large enough effect; inconclusive = small, poorly fitted or top-dose-only effect; inactive = no such curve, though single readings can be large or run the other way; also: nearly all actives have a fitted effect of over 50% in size
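Fission yeast strain RE007, carrying one chromosomally integrated HIV-1 vpr copy, was seeded at OD 0.01 in PMG+AL medium with 23 nL pinned compound. After 24 h at 30 °C and 99% humidity, viability was read by BacTiter-Glo luminescence.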
AmpC inh no detg: qHTS Inhibitors of AmpC Beta-Lactamase (assay without detergent) | P00811 | AmpC nitrocefin hydrolysis, absorbance 480 nm, 0.0001% Triton | Potency, µM (series often up to 57.1 µM), hits mostly inhibitors | AID 485341, 2010 | 330,000 tested, 0.52% active; also: nearly all actives have a fitted effect of over 20% in size
Target sequence (P00811 whole entry, looked up): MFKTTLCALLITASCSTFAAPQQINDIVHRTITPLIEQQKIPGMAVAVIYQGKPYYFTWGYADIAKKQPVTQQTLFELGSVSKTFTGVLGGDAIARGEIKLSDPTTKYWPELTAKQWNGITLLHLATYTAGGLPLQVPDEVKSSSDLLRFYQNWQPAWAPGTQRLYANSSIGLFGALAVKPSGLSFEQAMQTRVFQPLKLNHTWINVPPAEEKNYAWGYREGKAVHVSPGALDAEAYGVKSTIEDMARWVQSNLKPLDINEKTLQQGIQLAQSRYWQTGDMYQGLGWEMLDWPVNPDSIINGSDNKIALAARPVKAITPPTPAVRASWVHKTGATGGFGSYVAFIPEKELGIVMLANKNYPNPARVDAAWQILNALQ
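AmpC (5.3 nM in the dispensed reagent) in 20 mM phosphate pH 7.0 with 0.01% (detergent screen) or 0.0001% Triton X-100 was preincubated with compounds for 15 min at room temperature. Nitrocefin was then added from an 800 uM solution, and hydrolysis was followed at 480 nm.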
AmpC detergent: qHTS Inhibitors of AmpC Beta-Lactamase (assay with detergent); Potency, µM (doses to about 114 µM), actives largely listed as inhibitors; AmpC hydrolysis of nitrocefin, absorbance 480 nm, 0.01% Triton; 370,000 tested, 0.041% active; also: nearly all actives have a fitted effect of over 25% in size
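20 mM phosphate pH 7.0 + 0.01% (detergent screen) or 0.0001% Triton X-100; 5.3 nM AmpC reagent; cpd preinc 15 min RT; nitrocefin (800 uM stock) to start; A480 q20 s × 4 min; Activity was normalised to no-enzyme and no-compound control wells.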
LmPK inhibitor: qHTS Assay for Inhibitors of Leishmania Mexicana Pyruvate Kinase (LmPK); Q27686; 290,000 tested, 0.37% active; purified LmPK, Kinase-Glo ATP luminescence, 1 h; AID 1721, 2009; Potency, µM (doses to about 57.5 µM), usual class: inhibitors
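Pyruvate kinase activity monitored as ATP production (luciferase luminescence). Conditions: 0.1 nM enzyme, 0.5 mM PEP, 0.1 mM ADP, 1 h, RT; normalized against uninhibited and no-enzyme wells.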
Of the large screens only hits and unclear results are named; the others gave an inactive call. Unless noted, calls follow the shape of the dose curve; as a rule, active = well fitted curve in the direction sought with a large enough effect; inconclusive = small, poorly fitted or top-dose-only effect, or another doubt; inactive = no such curve, though single readings can be large; an effect the other way counts as inactive or inconclusive.

COc1cc(NS(=O)(=O)c2cnc(N)nc2)cc(OC)c1	none (no result: FBPA Giardia inh, RE007 growth inh, AmpC inh no detg, LmPK inhibitor)
CCC(=O)Nc1nc(C)c(-c2csc(Nc3cccc(O)c3)n2)s1	AmpC inh no detg 16µM, AmpC detergent inconclusive
CCOC(=O)N1CCN(c2cc(NCCC(=O)O)c3c4c(onc24)-c2ccccc2C3=O)CC1	FBPA Giardia inh 5.6µM, RE007 growth inh inconclusive, LmPK inhibitor 16µM
O=C1CC(N2CCC(O)CC2)C(=O)N1c1ccc(Br)cc1 (stereo not drawn)	RE007 growth inh inconclusive
Cc1cccc(-c2noc(-c3ccccc3OCC(=O)Nc3ccccc3[N+](=O)[O-])n2)c1	none (no result: FBPA Giardia inh, RE007 growth inh, AmpC inh no detg, LmPK inhibitor)
O=C1CC(N2CCC(O)(c3ccc(Br)cc3)CC2)C(=O)N1c1ccc(Cl)cc1 (stereo not drawn)	RE007 growth inh 10µM, AmpC detergent inconclusive
Cc1ccc(CN2CCN(C(=O)c3ccco3)CC2)cc1	none
CC(=O)NCCNc1nc2cc(-c3ccccc3C)sc2c(=O)n1C	none (no result: FBPA Giardia inh, AmpC inh no detg, AmpC detergent, LmPK inhibitor)
Cc1ccc(C2C(=O)N(C3CCCCCC3)CC(=O)N2CCC2=CCCCC2)cc1 (stereo not drawn)	none (no result: FBPA Giardia inh, RE007 growth inh, AmpC inh no detg, LmPK inhibitor)
CCOc1cc(C(=O)Nn2cnnc2)cc(OCC)c1OCC	none
Cc1nc(NC(=O)c2ccccc2)sc1-c1csc(Nc2cccc(Cl)c2)n1	AmpC inh no detg 14µM (no result: TbPYK inhibitor, RE007 growth inh)
COCCn1c(=O)[nH]c(=O)c2c1nc(-c1ccc(-c3ccc(Cl)cc3[N+](=O)[O-])o1)n2Cc1ccccc1	FBPA Giardia inh inconclusive, AmpC inh no detg 7.9µM
CCc1ccccc1NC(=O)c1sc(-n2nc(C)c(Cc3ccc4c(c3)OCO4)c2C)nc1C	none (no result: FBPA Giardia inh, RE007 growth inh, AmpC inh no detg, LmPK inhibitor)
CCOC(=O)COc1ccccc1/C=C\[N+](=O)[O-]	TbPYK inhibitor inconclusive, RE007 growth inh 32µM, AmpC detergent inconclusive
CCN(CC)C(=O)C1CCCN(C/C=C/c2ccccc2)C1 (stereo not drawn)	AmpC inh no detg 0.282µM
Cc1ccc(-c2nc(CS(=O)(=O)CC(=O)N3CC(C)CC(C)C3)c(C)o2)cc1 (stereo not drawn)	AmpC inh no detg 39.8µM
COc1ccc(NC(=O)C(NC(=O)C2CCC(C)CC2)C(C)C)cc1 (stereo not drawn)	none (no result: FBPA Giardia inh, RE007 growth inh, AmpC inh no detg, LmPK inhibitor)
Cc1ccc(C(=O)N2CCCCC2)cc1NC1=C(Cl)C(=O)N(Cc2ccccc2)C1=O	none (no result: FBPA Giardia inh, LmPK inhibitor)
Cc1cc(C)cc(Nc2cc(C(=O)NC3CCC(C)CC3)c3ccccc3n2)c1 (stereo not drawn)	none (no result: FBPA Giardia inh, RE007 growth inh, AmpC inh no detg, LmPK inhibitor)
CCN(CC)CCNc1cc(C)nc2c1C(=O)C(=O)C=C2N1CCCCC1	FBPA Giardia inh 2µM, LmPK inhibitor inconclusive
COc1cccc(C2=NS(=O)(=O)N(C)C(C(=O)Nc3ccccc3SC)=C2)c1	none (no result: FBPA Giardia inh, RE007 growth inh, AmpC inh no detg, LmPK inhibitor)
COc1cc(OC)cc(-c2nc3cc(C)ccc3o2)c1	RE007 growth inh inconclusive, LmPK inhibitor 14µM
CCCOc1ccc(N2C(=O)CC(N3CCC(O)(c4cccc(C(F)(F)F)c4)CC3)C2=O)cc1 (stereo not drawn)	RE007 growth inh 31.6µM
Cc1nnc(N/N=C/c2ccco2)n1N	FBPA Giardia inh 20µM
CC(=O)OC[C@]12CCC(C)=C[C@H]1O[C@@H]1[C@H](O)[C@@H](OC(C)=O)[C@@]2(C)[C@]12CO2	RE007 growth inh 3.16µM
CCC(Cc1ccccc1)NC(=O)c1csc2c1CCCCC2 (stereo not drawn)	none (no result: FBPA Giardia inh, RE007 growth inh, AmpC inh no detg, LmPK inhibitor)
CCOC(=O)C1=C(C)OC(N)=C(C#N)C1c1ccsc1 (stereo not drawn)	FBPA Giardia inh inconclusive
O=C(CSC1=NS(=O)(=O)c2ccccc21)Nc1ccccc1	TbPYK inhibitor inconclusive, AmpC detergent inconclusive, LmPK inhibitor 22µM
COc1ccc(-n2ccc(-c3nn(-c4cccc(C(F)(F)F)c4)ccc3=O)n2)cc1	none
O=[N+]([O-])c1cccc(CN2CCN(Cc3ccco3)CC2)c1	FBPA Giardia inh inconclusive
O=C1Nc2ccccc2SC1c1ccccc1 (stereo not drawn)	none
COc1ccccc1CNC(=O)CCC1N=C2c3ccccc3N=C(SCc3ccc(C)cc3C)N2C1=O (stereo not drawn)	none (no result: FBPA Giardia inh, RE007 growth inh, AmpC inh no detg, LmPK inhibitor)
Cc1ccc2cc(C)c(Sc3nnnn3-c3ccccc3)nc2c1	none
O=C(CSC1=NS(=O)(=O)c2cc(F)ccc2N1)Nc1ccccc1	none (no result: FBPA Giardia inh, LmPK inhibitor)
COc1cccc(-c2nc(CS(=O)(=O)CC(=O)Nc3cccc(C)c3C)c(C)o2)c1	AmpC inh no detg 45µM, AmpC detergent inconclusive
C/C(Cn1nnc([N+](=O)[O-])n1)=N\NC(=O)c1ccc(C)cc1	FBPA Giardia inh inconclusive, AmpC detergent inconclusive

High-throughput results deposited in PubChem by National Center for Advancing Translational Sciences (NCATS).
